# Measurements as given in PubChem BioAssay.
# Activity calls are given as the source filed them.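 The calls were made as follows, unless noted: active = compound that reduces growth-factor-driven endothelial tube area in a mixed cell culture, no cutoff stated; inactive = the rest.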
# How the values were obtained:
# [1] = Wnt pathway potentiators raising nuclear beta-catenin – imaging, WNT3A-conditioned medium, mouse C2C12, NPC library, primary screen (AID 1117326; in the data active = nuclear beta-catenin stimulation mostly above about 4.2%, no sharp cut-off; inactive = mostly below about 10%; also: reference of the scale not given here); conditions: stronger effect = higher value
# [2] = stimulators of insulin release from INS-1E, primary screen, cell-based, 5 mM glucose, NPC library (AID 1117329;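 active = compound raises insulin release from rat beta cells at 5 mM glucose, no numeric limit stated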; also: reference of the scale not given here); conditions: rat INS-1E insulin secretion, at 10 µM, stronger effect = higher value
# [3] = growth inhibition of GSK3B-pretreated HCT116 cells – cell-based, CellTiter-Glo, 0.2 to 20 µM (AID 1117336;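 active = compounds lowering colon cancer cell viability after pretreatment blocking the GSK3B kinase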); conditions: HCT116 viability after GSK3B inhibitor, at 20 µM, stronger effect = higher value
# [4] = inhibition of endothelial tube formation, primary screen, imaging, VEGF stimulated, CD31 staining, tube area, NPC library (AID 1117340); conditions: VEGF-stimulated ADSC/ECFC co-culture, at 10 µM, stronger effect = higher value
# [5] = GLP1 release stimulators, primary, NCI-H716, NPC library (AID 1117341;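 active = compound raises GLP1 secretion from the human gut endocrine cells, with no numeric limit stated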; also: reference of the scale not given here); conditions: NCI-H716 cells, at 10 µM, stronger effect = higher value
# [6] = HCT116 colon cancer cell growth inhibition, primary screen, CellTiter-Glo luminescence, NPC library (AID 1117342;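 active = compounds that lower survival of HCT116 colon cancer cells in the luminescence readout, no numeric limit stated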); conditions: at 20 µM (top of the series)
# [7] = reduced SW480 viability measured with CellTiter-Glo, NPC library, primary (AID 1117343;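 active = compounds that lower viability of the colon cancer cells in the luminescence readout, with no numeric limit stated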); conditions: CellTiter-Glo luminescence; at 20 µM (top of the series)
# [8] = NPC library primary testing for decreased DLD-1 cell viability via CellTiter-Glo (AID 1117346;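 active = compounds that lower survival of DLD-1 colon cancer cells in the luminescence readout, no cutoff given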); conditions: DLD-1 viability, CellTiter-Glo luminescence; at 20 µM (top of the series)
SMILES,nuclear beta-catenin stimulation ([1]; at 10 µM),"nuclear beta-catenin stimulation ([1]; stimulation, at 2 µM) [%]",insulin secretion stimulation [2],viability decrease [3],tube area decrease [4],GLP1 secretion stimulation [5],inhibition of viability [6],viability decrease (inhibition) [7],viability decrease (inhibition) [8]
CO[C@@H]1[C@@H](OC)[C@H](C)[C@@](O)(CC(=O)O)O[C@H]1[C@H](C)[C@H]1O[C@@]2(CC[C@@](C)([C@H]3CC[C@@](C)([C@@H]4O[C@@H]([C@H]5O[C@](C)(O)[C@H](C)C[C@@H]5C)C[C@@H]4OC4C[C@H](OC)[C@@H](OC)[C@H](C)O4)O3)O2)C[C@H](O)[C@H]1C (some centres not stated),-1.1% (inactive),10.6,5.4% (inactive),79.8% (active),111% (active),15% (inactive),66.7% (active),128% (active),96.7% (active)
O=C(CS)Nc1ccccc1,0.5% (inactive),-0.2,6.4% (inactive),-38.2% (inactive),4.3% (inactive),-2.3% (inactive),-19.3% (inactive),-2.4% (inactive),-12.9% (inactive)
COC(=O)c1cc(Cl)ccc1OC,-0.1% (inactive),-1.6,1.5% (inactive),1.2% (inactive),-13.8% (inactive),2.6% (inactive),8.2% (inactive),-4.7% (inactive),0.3% (inactive)
C[C@@H](CN(C)C)CN1c2ccccc2Sc2ccccc21,3% (inactive),-0.4,15.1% (active),-61.3% (inactive),0.6% (inactive),10.3% (inactive),45.3% (inactive),103% (active),48.3% (inactive)
Cc1oc(-c2ccccc2)nc1CCC(=O)c1ccc(CC2SC(=O)NC2=O)cc1 (configuration not stated),3.2% (inactive),-0.4,3.5% (inactive),97.3% (active),9.6% (inactive),12.7% (inactive),95.4% (active),120% (active),96.5% (active)
COc1ccc(S(=O)(=O)Nc2nnc(CC(C)C)s2)cc1,-0.3% (inactive),-0.5,5.1% (inactive),-9.2% (inactive),-5.8% (inactive),-1.9% (inactive),-18.3% (inactive),13.7% (inactive),-19.8% (inactive)
CNC(=O)CN(CCN(CCN(CC(=O)[O-])CC(=O)NC)CC(=O)[O-])CC(=O)[O-].O.[Gd+3],1.4% (inactive),-0.1,0.2% (inactive),38.3% (inactive),18.9% (inactive),-4.4% (inactive),25.4% (inactive),30.9% (inactive),3.8% (inactive)
CCC(C(=O)OCCN(CC)CC)c1ccccc1 (configuration not stated),1.2% (inactive),-0.6,1.3% (inactive),-8.4% (inactive),-11.9% (inactive),-2.1% (inactive),-0.3% (inactive),4.5% (active),-11.1% (inactive)
O=C(OCCN1CCOCC1)c1cccnc1Nc1cccc(C(F)(F)F)c1,1.2% (inactive),-0.8,-0.1% (inactive),42% (inactive),8.9% (inactive),3.6% (inactive),55.9% (active),62.3% (active),28.3% (inactive)
CN1N=C(C(N)=O)CCC1=O,1.1% (inactive),1.9,1.05% (inactive),3.8% (inactive),1.5% (inactive),2.5% (inactive),15.3% (inactive),-11.3% (inactive),10.1% (inactive)
COC(=O)C(CN)c1c[nH]c2ccc(OC)cc12 (configuration not stated),-2.2% (inactive),-1,2.3% (inactive),-18.2% (inactive),5.7% (inactive),7.7% (inactive),8.5% (inactive),19.4% (inactive),16.7% (inactive)
Oc1cccc(-c2c3nc(c(-c4cccc(O)c4)c4ccc([nH]4)c(-c4cccc(O)c4)c4nc(c(-c5cccc(O)c5)c5ccc2[nH]5)CC4)C=C3)c1,24.3% (inactive),-1.7,-1.15% (inactive),95.2% (active),-79.5% (inactive),13.6% (inactive),109% (active),141% (active),95.7% (active)
COc1ccc2nc(NC(=O)Nc3ccccc3)sc2c1,0.5% (inactive),0,1.3% (inactive),11.7% (inactive),2.4% (inactive),-1.4% (inactive),43% (inactive),-1.6% (inactive),24% (inactive)
O=c1[nH]c(=O)n([C@H]2O[C@H](CO)[C@@H](O)[C@@H]2O)cc1/C=C\Br,0.8% (inactive),-0.6,3.5% (inactive),-12.2% (inactive),-20.7% (inactive),1.5% (inactive),-27.5% (inactive),-23.9% (inactive),2.6% (inactive)
O=C(CCN1CCC(c2ccccc2)C1)c1ccc2c(c1)OCCO2 (configuration not stated),12.8% (inactive),0.5,0% (inactive),11.6% (inactive),17% (active),1.4% (inactive),-10.2% (inactive),158% (active),101% (active)
CN(C)[C@@H]1C(=O)C(C(=O)NCN2CCCC2)=C(O)[C@@]2(O)C(=O)C3=C(O)c4c(O)cccc4[C@@](C)(O)C3C[C@@H]12 (some centres not stated),3.5% (inactive),3.1,2.3% (inactive),-20.7% (inactive),-7.9% (inactive),25.3% (active),3.4% (inactive),-73.8% (inactive),2.6% (inactive)
O=C(CCN1CCN(CCO)CC1)N1c2ccccc2Sc2ccc(C(F)(F)F)cc21,2.5% (inactive),1.4,8.2% (inactive),50.2% (active),25.8% (inactive),2.4% (inactive),49.2% (inactive),96.4% (active),58.8% (active)
O=C(O)c1ccc(OCCCOc2ccc(C(=O)O)cc2)cc1,1.9% (inactive),0.7,3.2% (inactive),-0.8% (inactive),-2.8% (inactive),-1.8% (inactive),-0.8% (inactive),5.3% (inactive),-6.3% (inactive)
C[C@@H]1CCC[C@H](C)N1CCCC(O)(c1ccccc1)c1ccccn1 (some centres not stated),1% (inactive),0,2.6% (inactive),-50.8% (inactive),12.8% (inactive),1.3% (inactive),-3.7% (inactive),14.7% (inactive),-14.8% (inactive)
CCCCOC(=O)CCCCCCCCC(=O)OCCCC,1.4% (inactive),1,2.4% (inactive),10.4% (inactive),3.7% (inactive),1.9% (inactive),13.3% (inactive),-9.1% (inactive),7.6% (inactive)
Cn1cc(C(=O)[C@@H]2CCc3nc[nH]c3C2)c2ccccc21,2.4% (inactive),-0.1,5.1% (inactive),2.2% (inactive),17.2% (inactive),0.6% (inactive),-2.5% (inactive),11.2% (inactive),-4.05% (inactive)
CCOc1ccc(NS(=O)(=O)c2ccc(N)cc2)nn1,-0.3% (inactive),0.4,-0.2% (inactive),1.55% (inactive),-25.2% (inactive),2.6% (inactive),-1.7% (inactive),29.4% (inactive),4.15% (inactive)
CC(NC(CCc1ccccc1)C(=O)O)C(=O)N1C(=O)N(C)CC1C(=O)O (configuration not stated),-1.2% (inactive),1.8,5.3% (inactive),-39.7% (inactive),6% (inactive),-5.4% (inactive),2.8% (inactive),4.5% (inactive),-6% (inactive)
O=C1OC2(c3ccccc31)c1cc(Br)c(O)c(Br)c1Oc1c2cc(Br)c(O)c1Br,-0.8% (inactive),-2.9,0.5% (inactive),32.8% (inactive),-24.2% (inactive),17.7% (inactive),7.8% (inactive),24.1% (inactive),-5.4% (inactive)
C=CCNCCCCCC[N+](C)(C)C,-1.4% (inactive),0.4,-0.9% (inactive),-5.7% (inactive),-1.9% (inactive),-0.6% (inactive),-3.1% (inactive),-2.3% (inactive),-2.3% (inactive)
CCCC(=O)O[C@]1(C(=O)CC)CC[C@H]2[C@@H]3CCC4=CC(=O)CC[C@]4(C)[C@H]3[C@@H](O)C[C@@]21C,-0.2% (inactive),1.5,6.6% (inactive),12.1% (inactive),-2.7% (inactive),5.3% (inactive),18.1% (inactive),35.2% (inactive),25.5% (inactive)
COc1cc(C(=O)N2CCCCCCC2)cc(OC)c1OC,0.9% (inactive),-1.2,5% (inactive),-2.3% (inactive),-2.6% (inactive),2.6% (inactive),17.8% (inactive),-7.8% (inactive),7.8% (inactive)
CCCCCCCCCCCCCCCCCCN(C)C,-0.6% (inactive),-1.1,0.9% (inactive),1.2% (inactive),-8% (inactive),-0.1% (inactive),43.3% (inactive),-27.7% (inactive),-0.1% (inactive)
